Records with an inconclusive call do not appear. Values without a mark were called inactive. Calls of active or inactive are those of the source. The call rests on the fitted dose curve; in most records, active means well fitted inhibition curve with a large enough effect in the repeat runs; inconclusive means weak or mixed curves, or effect the other way; inactive means no such curve, though single readings can be large or run the other way.
Biological target: Nuclear receptor subfamily 1 group I member 3 (Homo sapiens) (UniProt Q14994)
Test: qHTS assay to identify small molecule antagonists of the constitutive androstane receptor (CAR) signaling pathway (AID 1224838);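 further: HepG2 cells stably expressing hCAR with CYP2B6 luciferase reporter stimulated by CITCO; nearly all actives have a fitted effect of over 40% in size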
Conditions: HepG2-CYP2B6-hCAR luciferase, CITCO-stimulated, 24 h; series mostly up to 92.4 µM; activity, negative = inhibition: at the top concentration
From the text: U.S. Tox21 Program National Center for Advancing Translational Sciences [NCATS] NIH Chemical Genomics Center [NCGC] U.S. Environmental Protection Agency [EPA] National Institutes of Environmental Health Sciences [NIEHS] National Toxicology Program [NTP] U.S. Food and Drug Administration [FDA] Tox21 Assay Overview: The constitutive androstane receptor (CAR) is a nuclear receptor which regulates multiple drug metabolizing enzymes (DMEs) and transporters. Activating CAR will generally increase the transcription and subsequent translation of CYP2B6 and CYP3A4. These two DMEs represent about 50% of the drug metabolizing potential in the body. When CAR is deactivated, the metabolizing potential in the body will decrease, subsequently increasing the toxicity in the body or lowering the therapeutic potential of a pro-drug. Recently, there have also been studies performed indicating CARs role in energy metabolism and cancer therapy. Therefore, inhibiting CARs activity could have a potential effect on diabetes and cancer. Identifying environmental toxins and compounds which modulate CAR, through the use of the Tox21 10K compound collection, will be an important step in determining the toxicity and potential therapeutic effects these factors will have on the human body.
Tox21 Assay Protocol Summary: A double-stable (hCAR and CYP2B6-2.2kb) transfected cell line, derived from human hepatoma (HepG2) cells, was utilized for the duration of the quantitative high-throughput screens. The HepG2-CYP2B6-hCAR cells suspended in DMEM culture medium supplemented with 10% FBS, 5 ug/mL blasticidin, 0.5 mg/mL geneticin, 100 U/mL penicillin and 100 ug/mL streptomycin were dispensed at 2500 cells/4 uL/well in 1536-well white solid bottom plates using a Multidrop Combi. After the assay plates were incubated at 37 C/5% CO2 for 4 hrs, 23 nL of compounds at 15 concentrations (from 5-48 columns) or positive control (from 1 to 4 columns) were transferred to the assay plates using a Pintool station. One uL of CITCO, was added using a Flying Reagent Dispenser to generate a final concentration of 50 nM CITCO inside each well. After a 24 hr incubation period at 37 C/5% CO2, four uL of ONE-Glo reagent was added into the assay plates using a Flying Reagent Dispenser. After a 30 min incubation period at room temperature, the luminescence intensity in the assay plates was measured using a ViewLux plate reader.
On the % scale 0 is the no-effect control and ±100 the full control effect; potency means the concentration at half of the fitted maximal effect.

Sequence of Nuclear receptor subfamily 1 group I member 3 (Homo sapiens) (Q14994 whole entry, looked up): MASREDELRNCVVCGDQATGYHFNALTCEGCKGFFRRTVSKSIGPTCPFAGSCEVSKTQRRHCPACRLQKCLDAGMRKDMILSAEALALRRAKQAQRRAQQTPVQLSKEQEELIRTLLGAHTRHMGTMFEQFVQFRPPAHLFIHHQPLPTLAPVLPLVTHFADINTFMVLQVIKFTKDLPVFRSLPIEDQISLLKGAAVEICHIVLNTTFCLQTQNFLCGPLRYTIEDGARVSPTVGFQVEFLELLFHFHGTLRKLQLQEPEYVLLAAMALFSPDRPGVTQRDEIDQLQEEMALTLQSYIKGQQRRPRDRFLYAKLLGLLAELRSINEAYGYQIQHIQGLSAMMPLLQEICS

Row | SMILES | activity, negative = inhibition | Potency
1 | CCCCCCCC(OC)OC | 23.9% [at 42.5 µM] | 
2 | CCc1cccc(CC)c1N(COC)C(=O)CS(=O)(=O)O | -5.19% | 
3 | CN1CCN(C2Cc3ccccc3Sc3ccc(Cl)cc32)CC1 (stereo not given) | 6.7% [at 42.5 µM] | 
4 | Nc1cc(Cl)c([N+](=O)[O-])cc1O | 139% | 
5 | CC(O)C#CC(C)O (stereo not given) |  | 48.1 µM (active)
6 | OCCC(O)CO (stereo not given) | 2.69% | 
7 | CCO[Si](C)(C)OCC | 13.6% | 
8 | CCCCCCCCCCCCCCNCCO | 72.3% [at 42.5 µM] | 
9 | CCCCCCCCCCCCN(CCO)CCO |  | 68.3 µM (active)
10 | C=CC(=C)CC/C=C(\C)CCC=C(C)C | 8.18% [at 19 µM] | 
11 | Oc1ccc(-c2ccccc2)c(Cl)c1 | 105% | 
12 | CC(=O)c1ccccc1N | 0.158% | 
13 | C=C[C@](C)(O)CC[C@@H]1[C@@]2(C)CCCC(C)(C)[C@@H]2CC[C@@]1(C)O | -22.5% | 
14 | CCCCCCCCCCCCOC(=O)c1cc(O)c(O)c(O)c1 |  | 76.6 µM (active)
15 | C(=C/c1ccccc1)/c1ccccc1 | 8.63% | 
16 | CC(C)OC(=O)c1cc(C(=O)OC(C)C)cc([N+](=O)[O-])c1 | 79.9% | 
17 | CCN1CCN(c2cc(-c3ccc(F)cc3)c3c(n2)CCCCCC3)CC1 | 16.5% [at 19 µM] | 
18 | N#CSCSc1nc2ccccc2s1 |  | 30.6 µM (active)
19 | O=c1cccc[nH]1 | 7.42% | 
20 | CCCCN(CCCC)CCC(O)c1cc2c(Cl)cc(Cl)cc2c2cc(C(F)(F)F)ccc12 (stereo not given) | 9.1% [at 42.5 µM] | 

Row | SMILES | activity, negative = inhibition | Potency
21 | CCOCOCC | 23.9% | 
22 | CO[Si](CCCNCCNCCN)(OC)OC | -6.79% | 
23 | Cc1cncc(C)c1 | 16.5% | 
24 | OCCN1CN(CCO)CN(CCO)C1 | 13.8% | 
25 | CC1=C(/C=C/C(C)=C/C=C/C(C)=C\C=O)C(C)(C)CCC1 | 60.5% | 
26 | CCOC(/C=C(\C)CCC=C(C)C)OCC | -18.6% | 
27 | Cc1nc(Nc2ncc(C(=O)Nc3c(C)cccc3Cl)s2)cc(N2CCN(CCO)CC2)n1 |  | 9.44 µM (active)
28 | COc1cc(C(C)C)c2c(c1)S(=O)(=O)N(COc1cc(=O)n3cccc(OCCN4CCCCC4)c3n1)C2=O | -19.4% [at 19 µM] | 
29 | CCO[Si](CCCSSSSCCC[Si](OCC)(OCC)OCC)(OCC)OCC | 27.1% | 
30 | CCCC(C)CCC(C)=O (stereo not given) | -1.55% | 
31 | CCC(=O)OCCc1ccccc1 | 2.57% | 
32 | CCCCCCCC/C=C\CCCCCCCC(=O)OCCOC(=O)CCCCCCC/C=C\CCCCCCCC | 6.89% | 
33 | CSc1ccc2c(c1)N(CCC1CCCCN1C)c1ccccc1S2 (stereo not given) | -5.11% [at 42.5 µM] | 
34 | CCCCCCOc1ccc(O)cc1 | 76.3% | 
35 | CCCCCCCOC(=O)c1ccccc1C(=O)OCCCCCCC | 66% | 
36 | O=CC1CC1 | -17.2% | 
37 | Brc1ccccc1-c1ccccc1 | 38% | 
38 | Cc1c(C(=O)O)cccc1[N+](=O)[O-] | 4.27% | 
39 | C/C=C/C(=O)C1=C(C)CCCC1(C)C | 58.8% | 
40 | CCCCCCCC/C=C\CCCCCCCC(=O)NCc1ccc(O)c(OC)c1 | -3.82% [at 42.5 µM] | 
